PubChem BioAssay AID2730 (National Center for Advancing Translational Sciences (NCATS), 2010)
This is one part of the list. Records with an inconclusive call do not appear. A number with no mark means an inactive call. Active and inactive are the calls of the source. Calls follow the shape of the dose curve; as a rule, active = well fitted inhibition curve with a large enough effect; inconclusive = small, poorly fitted or top-dose-only effect; inactive = no such curve, though single readings can be large or run the other way.

Experiment: High Content Assay for Compounds that inhibit the Assembly of the Perinucleolar Compartment: Confirmation of PNC Inhibition
Conditions: PC3M PTB-GFP, PNC prevalence imaging, 16 h; series mostly up to 46.1 µM; activity, negative = PNC inhibition: at the top concentration
Excerpt: High Content Assay for Compounds that inhibit the Assembly of the Perinucleolar Compartment NIH Chemical Genomics Center [NCGC] NIH Molecular Libraries Probe Centers Network [MLPCN] MLPCN Grant: MH082371-01A2 Assay Submitter (PI): Sui Huang, Northwestern University, Feinberg School of Medicine, Cell and Molecular Biology, Chicago, Illinois. The perinucleolar compartment (PNC) is a non-membrane-bound nuclear subdomain that is associated with but structurally distinct from the nucleolus. The PNC is a heritable trait, in which the number of PNCs per cell in daughter cells often mimics that of their mother cells. The PNC is heterogeneous in shape, is stable through interphase, disassembles during mitosis, and reassembles in early G1. The PNC is concentrated with newly synthesized RNA polymerase III (pol III) RNAs (MRP RNA, RNAse P H1 RNA, hY RNAs[hY1, 2, 5], Alu RNA, and SRP [7SL] RNA) and RNA binding proteins (nucleolin, PTB, CUG-BP, KSRP, Raver1, Raver2, and Rod). […] Extensive in vitro studies have shown that the PNC is unique to tumor cells and preferentially forms in tumor cells derived from solid tissues. Examination of cancer cell lines from various origins and malignant capacities has shown that PNC prevalence correlates with the malignancy of tumors and has the potential to be developed as a pan-cancer prognostic marker. […] Although the PNC is associated with a DNA locus and a handful of components have been identified, much remains to be investigated regarding the structure and function of the PNC and its mechanistic link to cancer. We have previously shown that PNC prevalence reduction is a valid strategy to identify compounds that can be used to study the structure and function of the PNC. It is necessary, however, to create a screening platform that is able to test a large number of compounds in an automated fashion. Here we report the development and robustness of an automated whole-cell phenotypic image-based screening assay that is capable of identifying such compounds. Compounds active in the primary screen were then re-screened in concentration-response to confirm activity.
PNC High Content Imaging Assay Procedure: 1. Cells at a density of 75-90% confluency in T175 flasks were harvested using 7 ml TrypLE Express cell dissociation reagent. After dissociation (5 minutes room temperature incubation) 10 ml of complete media was added to the TrypLE/cell suspension. The liquid was transferred to a 50 ml Conical tube and cells were pelleted at 1000 RPM for 5 min. Supernatant was removed and cells were resuspended to a final density of 150-200 cells/ul in complete media. 2. Cells were plated in 5 ul volume (750-1000 cells/well) into 1536 well Black uclear Aurora Low Base plates and allowed to recover and adhere at 37 C in a humidified 5% CO2 incubator for 4 hours. 3. After 4 hour incubation, compound libraries (23 nl of […] in columns 5-48) were transferred to the plates in duplicate using a 1536 well pintool. Camptothecin positive control (59 uM final) was added to column 2 and 1:3 dilutions of camptothecin was added to column 3. DMSO negative controls were present in columns 1 and 4. 4. After a 16 hour incubation in the 37 C incubator, cells were fixed by the addition of 4 ul of 6% EM grade paraformaldehyde (containing 0.1% triton X 100) directly to the cells. The plates were incubated at room temperature for 20 minutes. […]
With CCOC(=O)c1c(-c2cccc(C)c2)csc1NC(=O)c1c(-c2ccccc2)noc1C the Potency was 2.51 µM (active). In the case of COC(=O)C1=C(C)N(c2ccc(Br)cc2)C(=O)/C1=C\c1ccco1, the “activity, negative = PNC inhibition” value is reported as -26.2%. In the case of Cn1c2ccccc2c(=O)c2c(=O)n(Cc3ccco3)c(COc3ccccc3)nc21, the Potency is reported as 11.2 µM (active). In the case of COC(=O)c1ccc(CSc2ccccc2C)o1, the “activity, negative = PNC inhibition” value is reported as 9.2%. For N=c1c2c(-c3ccccc3)c(-c3ccccc3)n(Cc3ccccc3)c2ncn1CCCO, the Potency was 4.47 µM (active).
